# Assay results as given in PubChem BioAssay.
# Activity calls are given as the source filed them. Unless noted, how the calls were made is not given here.
# Tests used:
# [1] = system: Wnt5a (protein binding on small-molecule microarray); assay: Wnt5a binders on small-molecule microarray, primary screen, biophysical, 635/667 nm fluorescence (AID 1142); conditions: 635 nm fluorescence, higher = more signal;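 further: fluorescence read at 667 nm with signal to noise per printed feature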
# [2] = cell viability in Huh7 cells, primary screen, cytotoxicity control for HCV replication inhibitor project, CellTiter-Glo luminescence, basal, 48 h (AID 1143); conditions: Huh7 HCV replicon, higher = more signal, called active from +8 up or from −8 down;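 further: Huh7 hepatoma cells carrying a hepatitis C replication reporter with no stimulus; test concentration not given here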
# [3] = P. aeruginosa biofilm formation inhibitors, primary screen, PAO1 strain, BacTiter-Glo luminescence, LB-PBS (AID 1144); conditions: 12 h, higher = more signal
# [4] = CREB reporter modulators without forskolin, primary screen, cell-based, PC12, CRE-LacZ reporter, unstimulated (AID 1145); conditions: no forskolin, luminescence, 4.5 h, higher = more signal, called active from +8 up or from −8 down
# [5] = CREB reporter modulators under forskolin, primary screen, cell-based, PC12, CRE-LacZ reporter, forskolin-stimulated (AID 1146); conditions: luminescence, 4.5 h, higher = more signal, called active from +8 up or from −8 down;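 further: PC12 cells with 6xCRE LacZ reporter stimulated by forskolin 10 µM; beta-galactosidase reporter signal reflecting CREB driven transcription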
# [6] = molecular target: Streptavidin (Streptomyces avidinii) (UniProt P22629); assay: streptavidin binders on small-molecule microarray, primary screen, artefact control for SMM compound annotation, biophysical, 635/667 nm fluorescence (AID 1147); conditions: streptavidin binding, higher = more signal;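 further: signal reflects streptavidin binding to arrayed compounds as a control protein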
# Streptavidin (Streptomyces avidinii), sequence (P22629 whole entry, looked up): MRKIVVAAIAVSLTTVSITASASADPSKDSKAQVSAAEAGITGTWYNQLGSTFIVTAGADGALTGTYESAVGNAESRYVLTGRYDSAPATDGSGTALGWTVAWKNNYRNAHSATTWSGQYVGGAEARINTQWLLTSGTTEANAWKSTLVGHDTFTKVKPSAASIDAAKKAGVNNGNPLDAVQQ
# [7] = small-molecule binders of probe aInhba, primary screen, biochemical, small-molecule microarray, 635/667 nm fluorescence (AID 1148); conditions: higher = more signal;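 further: score merges 667nm spot fluorescence with signal-to-noise for antibody binding to printed compounds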
# Torsin-1A (Homo sapiens) [8] = molecular target: Torsin-1A (Homo sapiens) (UniProt O14656); assay: torsin A binders from cell lysate, primary screen, small-molecule microarray, wild-type, 635/667 nm (AID 1149); conditions: COS7 hTOR1A-WT lysate, 635 nm fluorescence, higher = more signal
# Torsin-1A (Homo sapiens), sequence (O14656 whole entry, looked up): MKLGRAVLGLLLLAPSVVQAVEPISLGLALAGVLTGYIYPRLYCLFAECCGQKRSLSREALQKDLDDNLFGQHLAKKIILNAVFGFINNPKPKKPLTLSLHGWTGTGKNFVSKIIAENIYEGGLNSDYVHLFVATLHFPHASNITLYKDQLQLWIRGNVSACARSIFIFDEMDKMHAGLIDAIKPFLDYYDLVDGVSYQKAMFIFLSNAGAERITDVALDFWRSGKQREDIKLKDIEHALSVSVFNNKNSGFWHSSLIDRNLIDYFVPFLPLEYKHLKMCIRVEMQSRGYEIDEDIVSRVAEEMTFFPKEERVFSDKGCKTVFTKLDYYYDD
# Torsin-1A (Homo sapiens) [9] = molecular target: Torsin-1A (Homo sapiens) (UniProt O14656); assay: small-molecule binders of mutant TOR1A in lysate, primary screen, cell lysate, small-molecule microarray, COS7 lysate, 635/667 nm fluorescence (AID 1150); conditions: COS7 hTOR1A mutant lysate, 635 nm fluorescence, higher = more signal;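 further: score pools 667 nm emission and signal to noise measuring lysate protein binding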
# [10] = system: Sonic hedgehog protein (Shh); assay: small-molecule binders of Shh protein, primary screen, biochemical, small-molecule microarray, 635/667 nm fluorescence (AID 1151); conditions: small-molecule microarray binding, 635 nm fluorescence; higher = more signal;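 further: Shh protein binding to compounds spotted on small-molecule microarray slides; score combines spot fluorescence intensity with signal-to-noise across triplicate slides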
# [11] = E. coli DRC41 culture turbidity changes, primary screen, E. coli filamentation inducer project, strain DRC41, OD650, 48 h (AID 1152);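 further: E. coli MC1000 strain DRC41 lacking acrAB efflux pump and sulA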; conditions: E. coli DRC41 (acrAB sulA), higher = more signal, called active from +8 up or from −8 down
# [12] = small-molecule binders of probe aLefty1, primary screen, biochemical, small-molecule microarray, 635/667 nm fluorescence (AID 1153); conditions: higher = more signal;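 further: score merges spot fluorescence with signal-to-noise ratio from the scanned slide images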
# [13] = PSAC antagonists in infected red cells, primary screen, cell-based, P. falciparum Indochina, OD700, 1 h (AID 1154); conditions: P. falciparum Indochina infected RBC osmotic lysis, higher = more signal, called active from +8 up or from −8 down
# [14] = PSAC antagonists in infected red cells, primary screen, cell-based, P. falciparum Indochina, OD700, 2 h (AID 1155);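 further: lysis reports solute entry through the parasite surface anion channel PSAC; channel blockers reduce lysis of infected cells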; conditions: P. falciparum Indochina infected erythrocytes, osmotic lysis OD700; higher = more signal, called active from +8 up or from −8 down
# [15] = osmotic lysis modulators in infected erythrocytes, primary screen, PSAC antagonist project, cell-based, P. falciparum Indochina, OD700, 3 h (AID 1156); conditions: higher = more signal, called active from +8 up or from −8 down
# [16] = PSAC antagonists in infected red cells, primary screen, cell-based, P. falciparum Indochina, OD700, 18 h (AID 1157); conditions: P. falciparum Indochina infected erythrocytes, osmotic lysis OD700, 18 h; higher = more signal, called active from +8 up or from −8 down
# [17] = modulators of S6 phosphorylation in cells, primary screen, cell-based, A549, cytoblot, luminescence, serum-stimulated (AID 1158); conditions: A549 phospho-S6 cytoblot, 5 h, higher = more signal;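 further: serum-stimulated A549 lung adenocarcinoma cells; signal is phosphorylated S6 detected by cytoblot immunostaining with HRP secondary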
# [18] = molecular target: NADPH oxidase 2 (Homo sapiens) (UniProt P04839); assay: NOX2-dependent H2O2 signal modulators, primary screen, NOX inhibitor project, cell-based, HEK293-NOX2, PMA-stimulated, Amplex Red fluorescence (AID 1159); conditions: 45 min, higher = more signal, called active from +8 up or from −8 down; further: test concentration not given here
# NADPH oxidase 2 (Homo sapiens), sequence (P04839 whole entry, looked up): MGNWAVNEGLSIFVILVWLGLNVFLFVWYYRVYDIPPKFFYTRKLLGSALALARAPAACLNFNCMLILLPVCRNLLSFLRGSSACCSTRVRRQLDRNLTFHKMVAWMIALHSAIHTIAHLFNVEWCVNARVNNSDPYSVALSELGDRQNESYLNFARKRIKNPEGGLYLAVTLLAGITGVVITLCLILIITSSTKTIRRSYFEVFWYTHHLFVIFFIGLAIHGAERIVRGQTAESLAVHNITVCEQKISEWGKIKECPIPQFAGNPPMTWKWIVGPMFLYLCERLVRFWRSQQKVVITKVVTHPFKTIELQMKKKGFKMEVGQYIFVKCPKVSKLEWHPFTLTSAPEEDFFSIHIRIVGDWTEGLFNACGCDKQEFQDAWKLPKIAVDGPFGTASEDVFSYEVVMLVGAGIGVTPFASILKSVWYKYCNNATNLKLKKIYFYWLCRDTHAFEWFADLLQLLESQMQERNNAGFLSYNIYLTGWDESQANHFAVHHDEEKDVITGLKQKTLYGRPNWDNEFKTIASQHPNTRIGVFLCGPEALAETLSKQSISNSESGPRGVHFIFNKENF
# [19] = molecular target: NADPH oxidase 4 (Homo sapiens) (UniProt Q9NPH5); assay: NOX4-dependent H2O2 signal modulators, primary screen, NOX inhibitor project, cell-based, HEK293-NOX4, tetracycline-induced, Amplex Red fluorescence (AID 1160); conditions: 45 min, higher = more signal, called active from +8 up or from −8 down
# NADPH oxidase 4 (Homo sapiens), sequence (Q9NPH5 whole entry, looked up): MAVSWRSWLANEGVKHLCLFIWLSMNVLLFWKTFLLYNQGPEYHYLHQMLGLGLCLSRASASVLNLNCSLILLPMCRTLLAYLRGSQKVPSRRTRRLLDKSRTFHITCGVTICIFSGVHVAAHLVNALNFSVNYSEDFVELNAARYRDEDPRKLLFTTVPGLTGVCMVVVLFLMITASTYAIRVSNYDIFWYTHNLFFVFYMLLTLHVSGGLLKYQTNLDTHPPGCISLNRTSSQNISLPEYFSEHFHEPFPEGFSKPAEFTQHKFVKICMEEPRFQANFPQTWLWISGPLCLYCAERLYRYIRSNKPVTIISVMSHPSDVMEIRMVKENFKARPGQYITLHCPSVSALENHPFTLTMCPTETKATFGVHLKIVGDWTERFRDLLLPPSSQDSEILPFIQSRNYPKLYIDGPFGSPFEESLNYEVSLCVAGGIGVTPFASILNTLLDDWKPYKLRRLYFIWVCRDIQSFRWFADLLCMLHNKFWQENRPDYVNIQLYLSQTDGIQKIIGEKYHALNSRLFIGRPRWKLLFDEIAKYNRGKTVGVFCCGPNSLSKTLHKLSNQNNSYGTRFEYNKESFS
# [20] = molecular target: NADPH oxidase 5 (Homo sapiens) (UniProt Q96PH1); assay: NOX5-dependent H2O2 signal modulators, primary screen, NOX inhibitor project, cell-based, HEK293-NOX5, Amplex Red fluorescence (AID 1161); conditions: HEK293-NOX5, ionomycin, 45 min, higher = more signal
# NADPH oxidase 5 (Homo sapiens), sequence (Q96PH1 whole entry, looked up): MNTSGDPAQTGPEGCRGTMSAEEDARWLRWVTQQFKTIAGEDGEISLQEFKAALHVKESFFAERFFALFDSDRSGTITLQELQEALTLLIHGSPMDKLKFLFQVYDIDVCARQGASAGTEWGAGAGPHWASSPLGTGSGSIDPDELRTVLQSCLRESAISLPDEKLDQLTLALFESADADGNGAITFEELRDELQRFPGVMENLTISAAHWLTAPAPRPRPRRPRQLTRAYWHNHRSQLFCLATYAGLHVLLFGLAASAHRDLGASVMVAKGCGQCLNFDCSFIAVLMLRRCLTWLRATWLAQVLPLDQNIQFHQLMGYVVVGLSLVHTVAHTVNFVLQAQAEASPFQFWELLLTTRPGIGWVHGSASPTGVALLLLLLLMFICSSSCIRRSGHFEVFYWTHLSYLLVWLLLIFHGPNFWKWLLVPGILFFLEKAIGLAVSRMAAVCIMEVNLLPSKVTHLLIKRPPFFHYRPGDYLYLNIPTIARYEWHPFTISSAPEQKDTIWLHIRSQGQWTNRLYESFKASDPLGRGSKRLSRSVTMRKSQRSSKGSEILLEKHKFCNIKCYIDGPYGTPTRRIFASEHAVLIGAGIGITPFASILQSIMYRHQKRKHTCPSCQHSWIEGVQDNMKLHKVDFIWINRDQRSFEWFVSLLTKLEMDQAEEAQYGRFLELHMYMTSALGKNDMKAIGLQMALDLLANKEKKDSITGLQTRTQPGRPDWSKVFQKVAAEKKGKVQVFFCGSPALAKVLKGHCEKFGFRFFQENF
Compound,composite z-score [1],z-score [2],z-score [3],z-score [4],z-score [5],composite z-score [6],composite z-score [7],composite z-score (Torsin-1A (Homo sapiens) [8]),composite z-score (Torsin-1A (Homo sapiens) [9]),composite z-score [10],z-score [11],composite z-score [12],z-score [13],z-score [14],z-score [15],z-score [16],z-score [17],z-score [18],z-score [19],z-score [20]
COc1ccc(NC(=O)O[C@H]2[C@H](OC(=O)c3cc4ccccc4[nH]3)[C@@H](OC(=O)c3cc4ccccc4[nH]3)[C@@H](OC)O[C@@H]2CO)cc1,0.147,-4.18 (inactive),-1.65 (inactive),1.84 (inactive),-1.1 (inactive),-0.342,-0.0044,-0.0863,0.291,0.593,0.799 (inactive),-0.0529,2.35 (inactive),-0.529 (inactive),0.52 (inactive),-0.955 (inactive),1.22,-3.65 (inactive),-1.18 (inactive),-4.46
NC(=O)[C@@H]1[C@H]2C(=O)O[C@H](c3ccccc3)[C@H](c3ccccc3)N2[C@H](c2ccc(O)cc2)[C@@]12C(=O)Nc1ccc(C#CC3=CCCCC3)cc12,0.0867,-5.11 (inactive),0.403 (inactive),1.17 (inactive),0.117 (inactive),-0.102,0.468,0.558,0.281,2,-1.1 (inactive),1.47,1.78 (inactive),1.07 (inactive),-0.491 (inactive),1.27 (inactive),-0.7,0.615 (inactive),0.196 (inactive),-0.325
NC(=O)NCC#Cc1ccc2c(c1)[C@]1(C(=O)N2)[C@H](C(=O)O)[C@H]2C(=O)O[C@H](c3ccccc3)[C@H](c3ccccc3)N2[C@@H]1c1ccc(O)cc1,-0.0543,0.164 (inactive),-0.36 (inactive),0.892 (inactive),-0.89 (inactive),1.48,0.174,-0.359,-0.245,1.02,-1.29 (inactive),0.642,0.141 (inactive),0.0468 (inactive),-0.357 (inactive),0.27 (inactive),-0.603,1.17 (inactive),-0.399 (inactive),-0.349
C=C(CCCC)/C(=C/C[C@H](OC(C)=O)c1ccc(OCCO)cc1)c1cnc2ccccc2c1,0.0824,-1.76 (inactive),-0.829 (inactive),2.59 (inactive),1.08 (inactive),0.535,-0.0087,1.27,0.671,1.8,0.621 (inactive),0.0999,22 (active),6 (inactive),1.23 (inactive),1.04 (inactive),-0.1,-2.53 (inactive),-0.429 (inactive),-2.06
C#CCNCc1ccccc1,-0.0766,-0.0359 (inactive),1.16 (inactive),-0.882 (inactive),0.531 (inactive),0.202,-0.134,0.335,0.442,0.442,-0.131 (inactive),-0.235,0.229 (inactive),0.876 (inactive),-0.116 (inactive),0.409 (inactive),-0.255,-12.1 (active),-0.493 (inactive),0.615
O=C1C2C=CC(C(O)c3ccc4c(c3)OCO4)N(Nc3ccc([N+](=O)[O-])cc3)C2C(=O)N1c1ccccc1 (stereo not given),-0.0509,-0.954 (inactive),0.105 (inactive),-0.116 (inactive),-0.222 (inactive),0.145,-0.0178,-0.0053,0.17,-0.199,-0.81 (inactive),-0.101,18.1 (active),3.98 (inactive),1.4 (inactive),1.66 (inactive),-0.363,-1 (inactive),-3.31 (inactive),-2.1
O=C1C2C=CC(C(O)COCc3ccccc3)N(Nc3ccc([N+](=O)[O-])cc3)C2C(=O)N1c1ccccc1 (stereo not given),0.43,-3 (inactive),-1.83 (inactive),-0.275 (inactive),0.788 (inactive),0.464,0.0743,0.272,0.165,0.57,0.383 (inactive),0.447,9.2 (active),0.581 (inactive),-0.214 (inactive),-0.809 (inactive),0.213,-0.51 (inactive),-0.338 (inactive),0.629
CC(C)=CCCC(C)=CC(O)C1C=CC2C(=O)N(c3ccccc3)C(=O)C2N1Nc1ccc(C(C)C)cc1 (stereo not given),0.15,-0.11 (inactive),-0.603 (inactive),0.44 (inactive),0.204 (inactive),1.33,-0.0087,-0.728,-0.151,-0.309,-0.843 (inactive),0.201,0.934 (inactive),0.219 (inactive),0.391 (inactive),0.729 (inactive),-0.765,-1.11 (inactive),-1.15 (inactive),-1.34
COCCOC(=O)N1C(=O)[C@@]2(c3cc(C#CC4(O)CCCCCC4)ccc31)[C@H](C(=O)Nc1nc3ccccc3s1)[C@H]1C(=O)O[C@H](c3ccccc3)[C@H](c3ccccc3)N1[C@@H]2c1ccc(OCCO)cc1,0.564,-3.02 (inactive),-1.1 (inactive),-0.748 (inactive),1.65 (inactive),0.587,0.366,0.669,0.849,1.42,0.197 (inactive),0.411,2.97 (inactive),2.39 (inactive),1.73 (inactive),2.27 (inactive),0.481,0.566 (inactive),-0.595 (inactive),0.0214
[N-]=[N+]=Nc1ccccc1[C@H]1OC(c2ccc(OCCCO)cc2)=N[C@@]1(Cc1ccccc1)C(=O)N1CCOCC1,0.267,-4.05 (inactive),-0.622 (inactive),-0.0341 (inactive),-1.62 (inactive),2.01,0.554,0.124,0.212,0.672,-0.388 (inactive),0.342,30.8 (active),30.6 (active),2.96 (inactive),9.58 (active),-0.0055,-1.29 (inactive),1.27 (inactive),1.13
COC(=O)c1c2oc(c1C(=O)OC)C(=O)N[C@@H](C(C)C)Cn1cc(nn1)C1(CCCCC1)NC(=O)N[C@H](CO)CC2,0.432,0.24 (inactive),-0.377 (inactive),2.08 (inactive),-0.178 (inactive),0.177,-0.0477,0.935,0.48,0.246,2.15 (inactive),-0.146,1.1 (inactive),0.782 (inactive),0.144 (inactive),0.36 (inactive),0.223,0.644 (inactive),0.758 (inactive),-0.124
CCOC(=O)C1=CC[C@@H](c2ccccc2)N(S(=O)(=O)c2ccc(C)cc2)[C@H]1c1ccc(CC)cc1,0.074,-3.08 (inactive),1.17 (inactive),0.136 (inactive),0.0268 (inactive),1.13,0.0018,0.567,0.359,-0.737,-0.688 (inactive),0.166,0.874 (inactive),0.991 (inactive),-0.862 (inactive),0.361 (inactive),-0.253,0.711 (inactive),0.029 (inactive),0.46
COc1ccc([C@H]2C[C@H]3C(I)=C[C@@H]2C(=O)[C@]32CO2)cc1,-0.149,-0.307 (inactive),-0.125 (inactive),5.38 (inactive),-1.6 (inactive),1.25,-0.152,-0.067,-0.126,0.817,0.794 (inactive),-0.28,0.524 (inactive),0.0528 (inactive),0.255 (inactive),-0.0393 (inactive),0.759,-0.546 (inactive),-0.298 (inactive),-0.974
O=C1O[C@@H](c2ccccc2)[C@@H](c2ccccc2)N2[C@@H](c3ccc(OCCO)cc3)[C@]3(C(=O)Nc4ccc(C#CC5=CCCCC5)cc43)[C@@H](C(=O)N3CCCCCCC3)[C@H]12,1.18,-2.05 (inactive),-0.334 (inactive),0.568 (inactive),0.509 (inactive),2.92,1.93,1.58,2.02,1.37,0.343 (inactive),2.14,3.46 (inactive),1.85 (inactive),0.501 (inactive),1.03 (inactive),-0.262,0.463 (inactive),0.159 (inactive),0.293
COC(=O)C[C@H]1O[C@@H](CCc2ccccc2)[C@@H](C)[C@@H]1[Si](C)(C)c1ccc(OC)cc1,0.0073,-1.76 (inactive),0.315 (inactive),-0.87 (inactive),-0.687 (inactive),-0.604,-0.0963,-0.247,-0.23,-0.243,-0.95 (inactive),-0.188,2.54 (inactive),0.719 (inactive),-0.0062 (inactive),-0.0887 (inactive),0.0216,1.34 (inactive),-0.0337 (inactive),-2.06
COC(=O)C(CC#Cc1ccc2c(c1)[C@]1(C(=O)N2)[C@H](c2ccc(O)cc2)N2[C@H](c3ccccc3)[C@H](c3ccccc3)OC(=O)[C@H]2[C@@H]1C(=O)N1CCN(c2ncccn2)CC1)C(=O)OC,0.131,-2.25 (inactive),-1.08 (inactive),-0.644 (inactive),-0.0048 (inactive),0.709,0.313,0.131,0.338,0.618,0.347 (inactive),0.027,5.42 (inactive),0.658 (inactive),1.93 (inactive),0.515 (inactive),0.355,1.91 (inactive),0.857 (inactive),1.54
